Here are results for 13 compounds from PubChem BioAssay (NCI).

About 83,000 compounds went through this panel and 20% of them were active in at least one assay; those are over-represented in the sample as a whole.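 Percent growth is the endpoint: 0 to 100 indicates growth inhibition (40 means 60% inhibition), 0 means no net growth, and negative values indicate cell death.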 Values without a mark were called inactive. Calls of active or inactive are those of the source. Rule for the calls: active = growth percent below 10; inactive = the rest.

Assay in all cases: NCI-60 one-dose screen, 48 h (100 = growth as untreated, 0 = no growth, -100 = all killed)
The test system of one assay is NCI-H23 lung. The settings on record: 10 µM unless noted.
A further assay deals with NCI-H226 lung. To be noted: 10 µM unless noted.
Another assay has as its system NCI-H322M lung. To be noted: 10 µM unless noted.
A further assay concerns HOP-62 NSCLC. The settings on record: 10 µM unless noted.
For a further assay, the system named is NCI-H460 lung. The settings on record: 10 µM unless noted.
Another assay relates to HOP-92 NSCLC. To be noted: 10 µM.
The next assay deals with NCI-H522 lung. To be noted: 10 µM unless noted.
A further assay relates to A549/ATCC NSCLC. To be noted: 10 µM unless noted.
The subject of the next assay is 786-0 renal. The settings on record: 10 µM unless noted.
The test system of the next assay is COLO 205 colon. To be noted: 10 µM unless noted.

Consider `Cn1ccnc1C(=O)/C=C/c1ccc(CNC(=O)c2ccc(F)cc2)cc1`, for which the growth with NCI-H23 lung was 5.81% (active); with NCI-H226 lung, 51.7%; in the assay on NCI-H322M lung, 29.7%; in the assay with HOP-62 NSCLC it was 41.6%; in the assay on NCI-H460 lung, -27.1% (active); in the assay with HOP-92 NSCLC, 62.3%. Besides, the growth with NCI-H522 lung was 24.3%; in the assay with A549/ATCC NSCLC, 27.6%; in the assay with 786-0 renal it was 21.9%; in the assay with COLO 205 colon it was 42.8%.

`COc1c(N2CC3CCCNC3C2)c(F)cc2c(=O)c(C(=O)N/N=C/c3c[nH]c4ccccc34)cn(C3CC3)c12` (stereo not given): the growth in the assay on NCI-H23 lung was 102%; in the assay on NCI-H226 lung, 107%; in the assay with NCI-H322M lung, 105%; with HOP-62 NSCLC, 109%; in the assay with NCI-H460 lung, 107%; in the assay on HOP-92 NSCLC it was 79.6%. In addition, the growth in the assay with NCI-H522 lung was 107%; with A549/ATCC NSCLC, 102%; with 786-0 renal it was 95.1%; with COLO 205 colon it was 107%.

In the case of `CC(=O)c1cc(C(=O)c2ccc(Br)cc2)n2cc(C)cc(C)c12`, the growth with NCI-H23 lung was 102%; in the assay on NCI-H226 lung, 86.4%; with NCI-H322M lung, 100%; in the assay on HOP-62 NSCLC, 85.6%; with NCI-H460 lung, 88.7%; in the assay with HOP-92 NSCLC, 99%. In addition, the growth was 85.3% with NCI-H522 lung, 97.1% in the assay with A549/ATCC NSCLC, 89.4% with 786-0 renal and 97.7% in the assay with COLO 205 colon.

In the case of `COc1cc2oc(-c3cccc(NC(=O)c4cc(N)ccc4Cl)c3)cc(=O)c2c(OC)c1OC`, the growth was 102% with NCI-H23 lung; 97.1% with NCI-H226 lung; 105% in the assay with NCI-H322M lung; 111% in the assay on HOP-62 NSCLC; 104% in the assay on NCI-H460 lung; 51.9% in the assay with HOP-92 NSCLC. In addition, the growth was 101% with NCI-H522 lung, 103% with A549/ATCC NSCLC, 85.2% with 786-0 renal and 117% in the assay on COLO 205 colon.

`COc1ccccc1-n1cc(C#N)c(N)c1C(=O)c1ccc(Cl)cc1`: the growth in the assay with NCI-H23 lung is 90.8%; in the assay with NCI-H226 lung, 97.7%; in the assay with NCI-H322M lung it was 103%; in the assay on HOP-62 NSCLC, 87.7%; in the assay on NCI-H460 lung, 87.8%; in the assay on HOP-92 NSCLC, 101%. For the same compound, the growth in the assay with NCI-H522 lung was 22.4%; in the assay on A549/ATCC NSCLC it was 94.6%; in the assay on 786-0 renal it was 104%; with COLO 205 colon it was 86.8%.

`COC(=O)/C=C/c1c(C2(C)NC(=O)c3ccccc3N2)c(=O)oc2ccc(Cl)cc12` (stereo not given): the growth with NCI-H23 lung is 96.3%; in the assay on NCI-H226 lung it was 88.1%; with NCI-H322M lung, 95.1%; in the assay on HOP-62 NSCLC it was 92.7%; with NCI-H460 lung it was 96.3%; in the assay with HOP-92 NSCLC it was 88.9%. Besides, the growth with NCI-H522 lung was 68.3%; in the assay with A549/ATCC NSCLC, 95.2%; in the assay with 786-0 renal, 96.3%; with COLO 205 colon it was 117%.

For `COc1ccc(-c2cc(-c3ccc(Cl)cc3)c(C#N)c(=O)n2Cc2ccc(C(=O)O)cc2)cc1`, the growth was 85.9% with NCI-H23 lung; 100% in the assay with NCI-H226 lung; 95.5% in the assay on NCI-H322M lung; 78.6% in the assay with HOP-62 NSCLC; 92.4% in the assay with NCI-H460 lung; 98.3% with HOP-92 NSCLC. In addition, the growth was 28.5% in the assay on NCI-H522 lung, 108% in the assay on A549/ATCC NSCLC, 108% in the assay on 786-0 renal and 109% in the assay with COLO 205 colon.

Regarding `COc1c(N2CC3CCCNC3C2)c(F)cc2c(=O)c(C(=O)N/N=C/c3ccc4c(c3)OCO4)cn(C3CC3)c12` (stereo not given), the growth in the assay on NCI-H23 lung is 81.8%; in the assay with NCI-H226 lung it was 86.5%; with NCI-H322M lung, 88.3%; in the assay with HOP-62 NSCLC, 101%; in the assay with NCI-H460 lung, 79.2%; in the assay on HOP-92 NSCLC, 67.4%. Moreover, the growth in the assay on NCI-H522 lung is 29.3%; in the assay on A549/ATCC NSCLC it was 70.2%; with 786-0 renal, 50.3%; in the assay on COLO 205 colon, 85.5%.

On to `CCOC(=O)C(=O)/C(=C\c1ccc(Cl)cc1)C(=O)N1C(=S)NC(=O)C1CC(C)C` (stereo not given), for which the growth is 96.5% in the assay on NCI-H23 lung; 92% in the assay with NCI-H226 lung; 95.3% with NCI-H322M lung; 95.6% with HOP-62 NSCLC; 102% with NCI-H460 lung; 86.8% in the assay with HOP-92 NSCLC. In addition, the growth with NCI-H522 lung is 91.7%; with A549/ATCC NSCLC it was 104%; in the assay on 786-0 renal, 103%; in the assay on COLO 205 colon, 109%.

For the compound `O=C(CSc1nnc(-c2ccc(Cl)cc2)n1-c1ccccc1)Nc1ccc(Br)cc1`, the growth is 35.9% in the assay on NCI-H23 lung; -27.7% (active) with NCI-H226 lung; 0.91% (active) with NCI-H322M lung; -11.9% (active) in the assay with HOP-62 NSCLC; 5.77% (active) with NCI-H460 lung; -37.7% (active) in the assay with HOP-92 NSCLC. Moreover, the growth was 12.1% in the assay with NCI-H522 lung, 4.69% (active) in the assay with A549/ATCC NSCLC, -83% (active) in the assay on 786-0 renal and 51.9% in the assay with COLO 205 colon.

For `Cn1ccnc1C(=O)/C=C/c1ccc(NC(=O)c2c(F)c(F)c(F)c(F)c2F)cc1`, the growth is 97.6% in the assay on NCI-H23 lung; 103% with NCI-H226 lung; 94.8% in the assay on NCI-H322M lung; 120% with HOP-62 NSCLC; 105% in the assay on NCI-H460 lung; 123% in the assay on HOP-92 NSCLC. For the same compound, the growth in the assay with NCI-H522 lung is 94.3%; in the assay with A549/ATCC NSCLC, 101%; in the assay on 786-0 renal it was 101%; in the assay on COLO 205 colon, 124%.

On to `O=C(O)c1ccc(-n2cc(CNc3cc(F)c(F)c(F)c3)c(-c3cccc(F)c3)n2)cc1`, for which the growth in the assay with NCI-H23 lung is 84.9%; with NCI-H226 lung it was 93.9%; in the assay with NCI-H322M lung it was 97.2%; with HOP-62 NSCLC, 114%; in the assay with NCI-H460 lung it was 98.8%; with HOP-92 NSCLC it was 104%. The growth in the assay on NCI-H522 lung was 91.5%; in the assay with A549/ATCC NSCLC, 77.2%; in the assay with 786-0 renal it was 112%; in the assay with COLO 205 colon, 126%.

`COc1ccc(Oc2ccc(/C=N/NC(=O)CSc3nc4ccccc4c(=O)n3-c3ccc(Cl)cc3)cc2)cc1`: the growth in the assay on NCI-H23 lung was 41.6%; in the assay on NCI-H226 lung it was 79.7%; in the assay on NCI-H322M lung, 84.7%; with HOP-62 NSCLC, 73.3%; in the assay on NCI-H460 lung it was 11.2%; with HOP-92 NSCLC, 77.3%. Also, the growth with NCI-H522 lung was 51.3%; with A549/ATCC NSCLC, 47%; with 786-0 renal it was 25.2%; in the assay on COLO 205 colon it was 72.8%.
